Source: PubChem BioAssay (National Center for Advancing Translational Sciences (NCATS))
JMJD2A Tudor inh: inhibitors of human JMJD2A Tudor domain; 390,000 compounds, 4.4% hits; Potency, µM (top dose mostly 114 µM), without a hit: top-dose activity change, negative = inhibition, usual class: inhibitors; O75164; AlphaScreen JMJD2A-Tudor / H3K4me3 peptide binding; also: % is scaled to controls: 0 for no effect and ±100 for the full control effect; nearly all actives have a fitted effect of over 50% in size
BAZ2B inh: BAZ2B (human) inhibition; AlphaScreen BAZ2B-H3K14Ac peptide displacement; Potency, µM (doses to about 114 µM), for the others: at the highest dose activity change, negative = inhibition, most hits filed as inhibitors; 360,000 compounds, 4.4% hits; Q9UIF8; AID 504333; also: % is scaled to controls: 0 for no effect and ±100 for the full control effect; nearly all actives have a fitted effect of over 60% in size
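Protein-peptide AlphaScreen: BAZ2B 50 nM, b-H3K14Ac 50 nM, 1x PBS pH 7.4 + 0.01% Tween-20. Preincubation 30 min RT; cpd 30 min RT (top 110 uM); beads 20 min RT, light-protected.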
Sfp inh: Sfp phosphopantetheinyl transferase inhibition | Biochemical Sfp PPTase activity, qHTS | Potency, µM, without a hit: largest response in the series, negative = inhibition, most hits filed as inhibitors | 310,000 compounds, 3.5% hits | AID 1490;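 also: the enzyme is Sfp with the accession as filed and its product quenches rhodamine fluorescence; 0% = enzyme reaction without inhibitor and -100% = no enzyme wells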
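Fluorescence-quenching assay: 15 nM Sfp-PPTase preincubated 15 min at room temperature with compound, then 5 uM rhodamine-CoA and 12.5 uM BHQ-2-labelled YbbR peptide added. Fluorescence (ex 525/em 598 nm) read at start and after 30 min; difference gives rate.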
12-LOX inh: ALOX12 (human) lipoxygenase inhibition | purified 12hLO, xylenol orange hydroperoxide absorbance | Potency, µM (doses to about 108 µM), inactives show at the top dose activity change, negative = inhibition, most hits filed as inhibitors | 580,000 compounds, 1.1% hits | AID 1671190; also: % is scaled to controls: 0 for no effect and ±100 for the full control effect
Target sequence (P18054 whole entry, looked up): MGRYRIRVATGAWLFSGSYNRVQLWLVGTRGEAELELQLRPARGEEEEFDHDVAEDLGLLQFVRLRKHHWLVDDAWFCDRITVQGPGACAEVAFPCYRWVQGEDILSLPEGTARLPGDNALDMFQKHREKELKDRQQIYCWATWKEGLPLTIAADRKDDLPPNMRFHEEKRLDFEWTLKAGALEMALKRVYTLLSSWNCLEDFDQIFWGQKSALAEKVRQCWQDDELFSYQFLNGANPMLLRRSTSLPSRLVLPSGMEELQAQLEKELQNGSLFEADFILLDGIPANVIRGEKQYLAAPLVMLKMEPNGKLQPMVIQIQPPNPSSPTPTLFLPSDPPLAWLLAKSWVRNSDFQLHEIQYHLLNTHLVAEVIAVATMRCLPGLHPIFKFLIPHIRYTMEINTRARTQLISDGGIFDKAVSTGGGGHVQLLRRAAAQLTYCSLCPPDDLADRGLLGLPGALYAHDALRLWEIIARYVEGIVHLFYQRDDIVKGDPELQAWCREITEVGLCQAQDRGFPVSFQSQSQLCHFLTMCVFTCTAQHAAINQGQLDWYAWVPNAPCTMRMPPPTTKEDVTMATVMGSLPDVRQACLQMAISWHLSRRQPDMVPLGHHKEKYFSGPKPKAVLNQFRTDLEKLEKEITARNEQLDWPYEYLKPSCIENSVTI
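Purified human 12hLO (150 nM final) in 25 mM Hepes, 0.01% Triton X-100, pH 7.0 was preincubated 15 min at room temperature with compound. Then 40 uM arachidonic acid was added, 30 min. Hydroperoxide was read by Fe-XO absorbance ratio 573/405 nm.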
HP1b binding inh: blocks HP1-beta chromodomain binding to methylated histone tails. AlphaScreen HP1-beta / biotin-H3K9me3 peptide binding. Potency, µM (top dose mostly 114 µM), for the others: at the highest dose activity change, negative = inhibition, usual class: inhibitors. 390,000 compounds, 0.56% hits; also: nearly all actives have a fitted effect of over 70% in size
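Compound inhibition of the preformed complex between 50 nM HP1-beta and 50 nM biotinylated H3K9me3 peptide was read by AlphaScreen. Buffer was PBS pH 7.4 with 0.01% Tween-20. Incubations ran 30 min at room temperature, with 10 ug/mL donor/acceptor beads.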
G9a inh: G9a (human) methyltransferase inhibition. 350,000 compounds, 8.8% hits. Q96KQ7. Potency, µM (highest dose often 102 µM), inactives show at the top dose activity, negative = inhibition, usual class: inhibitors. G9a H3K9 monomethylation, AlphaScreen, 2 h; also: % is scaled to controls: 0 for no effect and ±100 for the full control effect; nearly all actives have a fitted effect of over 75% in size
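G9a (20 nM) was preincubated 15 min with compound, then reacted 2 h at room temperature with 500 nM biotin-H3K9 peptide and 20 µM SAM. Monomethyl-H3K9 detected by AlphaScreen using anti-H3K9me1 antibody.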
An asterisk follows results filed as active; [ ] = remark or other dose. Compounds with a hit are over-represented: about 8.7% of the library has one in this group of screens. Calls follow the shape of the dose curve; as a rule, active = well fitted curve in the direction sought with a large enough effect; inconclusive = small, poorly fitted or top-dose-only effect, or another doubt; inactive = no such curve, though single readings can be large; an effect the other way counts as inactive or inconclusive. Potency is read from the fitted curve at half-maximal effect.

For C=CCn1c(C)cc(C2=NNC(=Nc3ccc(C)cc3)SC2)c1C the results were JMJD2A Tudor inh -28%, BAZ2B inh -13%, Sfp inh 79µM*, 12-LOX inh inconclusive, HP1b binding inh -10% and G9a inh -5%.
Screening Cn1c(=O)c2c(nc(CN3CCc4ccccc4C3)n2Cc2ccccc2F)n(C)c1=O returned JMJD2A Tudor inh -27%, BAZ2B inh -19%, Sfp inh 1%, 12-LOX inh 48%, HP1b binding inh 42% and G9a inh 18µM*.
For CSc1nc(C)cc(-c2ccccc2)n1 the results were 12-LOX inh -7%.
O=C(N/N=C/C(Br)=C\c1ccccc1)c1ccc2nc[nH]c2c1 was read as JMJD2A Tudor inh -34%, BAZ2B inh -22%, Sfp inh 50µM*, 12-LOX inh 7%, HP1b binding inh 38% and G9a inh 2%[59 µM].
Cn1ccnc1Sc1cc(NCCCO)c([N+](=O)[O-])c2nonc12 was read as JMJD2A Tudor inh -16%, BAZ2B inh -8%, Sfp inh inconclusive, 12-LOX inh -17%, HP1b binding inh 3% and G9a inh 56µM*.
COc1cc(Br)c(-c2sc(Nc3ccccc3)n[n+]2-c2ccc(F)cc2)cc1OC was read as JMJD2A Tudor inh 79µM*, BAZ2B inh inconclusive, Sfp inh -21%, 12-LOX inh inconclusive, HP1b binding inh -5% and G9a inh inconclusive.
`Cc1nc(COc2ccccc2C(=O)Nc2nc(-c3ccccc3)cs2)no1` gave 12-LOX inh -22%.
Screening CCc1ccc(NC(=O)C(C)n2nnc3sc(-c4ccccc4)cc3c2=O)cc1 (stereo unspecified) returned JMJD2A Tudor inh -28%, BAZ2B inh -8%, 12-LOX inh inconclusive, HP1b binding inh -14% and G9a inh 3.5µM*.
Screening CCOCC(=O)Nc1nnc(C2CCCCC2)s1 returned JMJD2A Tudor inh -15%, BAZ2B inh 7%, Sfp inh -27%, 12-LOX inh inconclusive, HP1b binding inh -27% and G9a inh inconclusive.
`O=C(COC(=O)c1cccc(Br)c1)NCc1ccco1` gave JMJD2A Tudor inh 18µM*, 12-LOX inh inconclusive and HP1b binding inh inconclusive.
Screening CCCN(CCC)C(=O)Cn1nnc2sc(-c3ccccc3)cc2c1=O returned JMJD2A Tudor inh -29%, BAZ2B inh inconclusive, 12-LOX inh inconclusive, HP1b binding inh -4% and G9a inh 13µM*.
`Cc1cc(Cl)c(OCCCN2CCCCC2)c(Br)c1` gave JMJD2A Tudor inh 28µM*, BAZ2B inh 50µM*, Sfp inh -5%, 12-LOX inh inconclusive, HP1b binding inh inconclusive and G9a inh inconclusive.
`CC1CCN(CC(=O)NC(c2cccs2)C(C)C)CC1` (stereo unspecified) gave 12-LOX inh -40%.
For CCCn1nnnc1NCc1cc(Br)ccc1OC the results were JMJD2A Tudor inh 0%, BAZ2B inh -37%, Sfp inh 8%, 12-LOX inh 2%, HP1b binding inh 35% and G9a inh 1%.
For Cc1cc(NC(=O)C(OC(=O)c2ccc3c(c2)NC(=O)CS3)c2ccccc2)no1 (stereo unspecified) the results were 12-LOX inh -42%.
Cc1noc(NS(=O)(=O)c2cccc3c(N(C)C)cccc23)c1C was read as Sfp inh 50µM* and 12-LOX inh inconclusive.
CCCCOC(=O)Cn1nnc2sc(-c3ccccc3)cc2c1=O was read as JMJD2A Tudor inh -14%, BAZ2B inh -16%, 12-LOX inh inconclusive, HP1b binding inh 46% and G9a inh 10%[59 µM].
For O=C(Nc1ccccc1F)N1CCC(N2C(=O)C3(CCCCC3)C2c2ccncc2)CC1 (stereo unspecified) the results were 12-LOX inh 26%.
O=C(NC1CCN(CCCc2nc3ccccc3o2)CC1)C1CC1 was read as 12-LOX inh 15%.
Screening Cc1ccc2c(c1)C(C)(C)C1(/C=C/c3cccc(Cl)c3)NC(=O)CN21 (stereo unspecified) returned 12-LOX inh -47%.
Screening Cc1cc(C)cc(OCc2cc(=O)n3c(-c4ccccc4)csc3n2)c1 returned JMJD2A Tudor inh inconclusive, BAZ2B inh 79µM*, 12-LOX inh -18%, HP1b binding inh 6% and G9a inh 2%[59 µM].
For CN(C)CC1CCC/C(=C/c2ccc(Cl)cc2)C1=O (stereo unspecified) the results were JMJD2A Tudor inh -19%, 12-LOX inh 35µM* and HP1b binding inh 33%.
For CN(C)Cc1nc(C(=O)N2CCn3nc(CCC(=O)O)cc3C2)cs1 the results were 12-LOX inh 8%.
Screening C[N+](C)(C)CCCC#CC#CCCC[N+](C)(C)C returned 12-LOX inh 40µM*.
Screening O=C(CCCOc1ccccc1)OCC(=O)c1ccc2c(c1)OCO2 returned 12-LOX inh -2%.
c1cncc(CNC2CCCc3ccccc32)c1 (stereo unspecified) was read as JMJD2A Tudor inh inconclusive, BAZ2B inh 4%, Sfp inh -3%, 12-LOX inh 0%, HP1b binding inh 23% and G9a inh 45µM*.
Screening Cc1cc2oc(C(=O)NCC(c3cccs3)N3CCCCCC3)cc(=O)c2cc1C (stereo unspecified) returned 12-LOX inh 14%.
Screening COc1cccc(CNc2ccc3[nH]c(=O)[nH]c3c2)c1OCc1ccccc1Cl returned JMJD2A Tudor inh 40µM*, BAZ2B inh 13µM*, Sfp inh inconclusive, 12-LOX inh -20% and HP1b binding inh inconclusive.
For COc1cccc2cc(S(=O)(=O)c3ccccc3F)c(=O)oc12 the results were 12-LOX inh -9%.
`Cc1ccc(-n2c(Cc3cccn3C)nnc2SCC(=O)NCc2ccc3c(c2)OCO3)cc1` gave JMJD2A Tudor inh inconclusive, BAZ2B inh 50µM*, Sfp inh 1%, 12-LOX inh 12%, HP1b binding inh -6% and G9a inh inconclusive.
CCn1ccc(C(=O)N[C@@H]2CN(S(C)(=O)=O)C[C@H]2CN(C)C)n1 was read as 12-LOX inh -11%.
